Targets with a hit are over-represented here; the source holds about 7,900 in all. About 0.6% of all pairs of compound and target were hits.
Legend:
Assay in all cases: log2 fold change, soluble protein after heating vs DMSO (PISA); higher = thermal stabilisation; K562 cells, 10 uM, 30 min; active = over 0.2 and 3.5 SD of the protein, either way, in both replicates (recomputed)
erlotinib = compound: C#Cc1cccc(Nc2ncnc3cc(OCCOC)c(OCCOC)cc23)c1 [erlotinib]
How it was run: (§1)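 Values are thermal stability changes relative to control samples and are taken from duplicates. They are stated as log2 fold changes. Before quantification by TMTpro 16plex LC-MS/MS with equalised channel sums, K562 cells at 2×10^6 cells/mL were treated with 10 μM compound for 30 min, heated in aliquots for 3 min across 48°C-58°C, pooled, extracted in PBS with 0.5% NP-40 at 4°C, and centrifuged at 21,000xg for 90 min to give the soluble supernatant.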

[1] = compound: C/C(=N\NC(=O)C1=CC(=CC=C1)S(=O)(=O)N2CCOCC2)/C3=C(C=CC(=C3)Cl)O
How it was run: as §1

[2] = compound: C1=CC(=C(C=C1Cl)C2=NC3=NC=CN=C3C(=N2)NC4=CC=NC=C4)F
How it was run: as §1

[3] = compound: C1=CC(=CC=C1C2=NC3=C(N2)C=C(C=C3)C(=O)N)OC4=CC=C(C=C4)Cl
How it was run: as §1

[4] = compound: C1=CC2=C(C=CC(=C2)/C=C\3/C(=O)NC(=NCC4=CC=CS4)S3)N=C1
How it was run: as §1

[5] = compound: C1=CC2=NC=CN=C2C=C1/C=C/3\C(=O)NC(=O)S3
How it was run: as §1

[6] = compound: C1=CC=C(C=C1)C2=NC(=C(N2)C3=CC=NC=C3)C4=CC(=C(C=C4)Cl)O
How it was run: as §1

[7] = compound: C1=CC=C2C(=C1)C3=NNC4=CC=CC(=C43)C2=O
How it was run: as §1

[8] = compound: C1CCN(C1)C(=O)NC2=CC=CC(=C2)NC3=NC=C(C(=N3)NCCC4=CN=CN4)Br
How it was run: as §1

[9] = compound: C1CN(CCC1(CC2=CC=C(C=C2)Cl)N)C3=NC=NC4=C3C=CN4
How it was run: as §1

Measured: log2 fold change

DTYMK (UniProt P23919)
inactive: erlotinib -0.007 | [1] 0.025 | [2] 0.013 | [3] 0.04 | [4] -0.027 | [5] 0.044 | [6] -0.017 | [7] 0.095 | [8] 0.015 | [9] 0.016

CYFIP1 (UniProt Q7L576)
inactive: erlotinib -0.016 | [1] 0.066 | [2] 0.07 | [3] 0.018 | [4] 0.002 | [5] 0.026 | [6] 0.003 | [7] -0.016 | [8] 0.005 | [9] 0.059

EGR1 (UniProt P18146)
inactive: erlotinib -0.105 | [1] 0.001 | [2] 0.071 | [3] 0.176 | [4] 0.208 | [5] 0.088 | [6] -0.28 | [7] -0.474 | [8] 0.118 | [9] -0.121

DIP2A (UniProt Q14689)
Sequence of UniProt Q14689 (Q14689 whole entry, looked up): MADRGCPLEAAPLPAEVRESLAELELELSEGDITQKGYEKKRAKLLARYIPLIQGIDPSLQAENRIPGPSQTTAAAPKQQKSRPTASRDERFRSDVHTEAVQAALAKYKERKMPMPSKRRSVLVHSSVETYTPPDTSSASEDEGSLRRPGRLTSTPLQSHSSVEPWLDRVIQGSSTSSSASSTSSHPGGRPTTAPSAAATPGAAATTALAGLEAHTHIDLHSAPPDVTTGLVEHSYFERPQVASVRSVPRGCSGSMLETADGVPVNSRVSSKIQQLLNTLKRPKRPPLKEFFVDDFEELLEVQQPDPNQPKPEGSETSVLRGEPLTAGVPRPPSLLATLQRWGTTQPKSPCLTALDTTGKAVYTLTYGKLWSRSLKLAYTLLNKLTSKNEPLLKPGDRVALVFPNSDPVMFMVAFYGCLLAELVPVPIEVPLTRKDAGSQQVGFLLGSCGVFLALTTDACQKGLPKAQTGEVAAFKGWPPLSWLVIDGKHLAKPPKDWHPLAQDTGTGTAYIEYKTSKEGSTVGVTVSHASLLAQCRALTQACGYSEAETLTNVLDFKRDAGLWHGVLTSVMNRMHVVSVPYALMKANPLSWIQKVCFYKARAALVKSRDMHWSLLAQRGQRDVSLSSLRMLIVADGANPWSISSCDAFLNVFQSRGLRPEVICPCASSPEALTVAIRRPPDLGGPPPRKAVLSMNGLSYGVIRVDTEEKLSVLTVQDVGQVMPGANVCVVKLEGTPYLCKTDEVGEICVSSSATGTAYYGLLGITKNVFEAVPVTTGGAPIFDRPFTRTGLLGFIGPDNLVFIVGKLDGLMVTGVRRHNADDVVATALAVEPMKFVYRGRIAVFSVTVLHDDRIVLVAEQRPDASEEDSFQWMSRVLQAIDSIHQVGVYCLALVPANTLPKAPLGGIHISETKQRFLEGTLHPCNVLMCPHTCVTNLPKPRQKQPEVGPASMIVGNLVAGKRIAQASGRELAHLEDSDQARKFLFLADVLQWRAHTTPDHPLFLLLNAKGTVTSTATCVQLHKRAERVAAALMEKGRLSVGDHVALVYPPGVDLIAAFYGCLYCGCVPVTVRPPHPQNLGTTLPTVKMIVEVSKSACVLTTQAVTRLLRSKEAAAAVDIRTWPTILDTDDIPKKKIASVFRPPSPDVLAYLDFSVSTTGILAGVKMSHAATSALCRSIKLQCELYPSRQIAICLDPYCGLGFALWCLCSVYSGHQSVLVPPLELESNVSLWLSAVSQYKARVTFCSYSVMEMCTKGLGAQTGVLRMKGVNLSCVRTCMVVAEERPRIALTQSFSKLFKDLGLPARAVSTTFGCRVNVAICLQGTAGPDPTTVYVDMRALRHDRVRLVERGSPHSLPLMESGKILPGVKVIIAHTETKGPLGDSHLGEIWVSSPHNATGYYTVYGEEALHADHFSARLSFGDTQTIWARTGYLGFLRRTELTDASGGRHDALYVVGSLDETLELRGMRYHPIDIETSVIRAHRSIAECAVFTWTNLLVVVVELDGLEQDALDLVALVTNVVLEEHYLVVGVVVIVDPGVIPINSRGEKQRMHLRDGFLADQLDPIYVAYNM
inactive: erlotinib -0.002 | [1] 0.07 | [2] 0.055 | [3] 0.103 | [4] -0.145 | [5] 0.076 | [6] 0.037 | [7] 0.043 | [8] 0.03 | [9] 0.053

EGLN1 (UniProt Q9GZT9)
active: [1] -0.355
inactive: erlotinib 0.035 | [2] 0.075 | [3] -0.035 | [4] 0.043 | [5] -0.08 | [6] 0.021 | [7] -0.02 | [8] 0.01 | [9] -0.003

EIF2AK1 (UniProt Q9BQI3)
inactive: erlotinib -0.002 | [1] 0.006 | [2] -0.042 | [3] 0 | [4] -0.029 | [5] -0.114 | [6] -0.029 | [7] 0.021 | [8] -0.007 | [9] 0.012

DNAAF2 (UniProt Q9NVR5)
Sequence of UniProt Q9NVR5 (Q9NVR5 whole entry, looked up): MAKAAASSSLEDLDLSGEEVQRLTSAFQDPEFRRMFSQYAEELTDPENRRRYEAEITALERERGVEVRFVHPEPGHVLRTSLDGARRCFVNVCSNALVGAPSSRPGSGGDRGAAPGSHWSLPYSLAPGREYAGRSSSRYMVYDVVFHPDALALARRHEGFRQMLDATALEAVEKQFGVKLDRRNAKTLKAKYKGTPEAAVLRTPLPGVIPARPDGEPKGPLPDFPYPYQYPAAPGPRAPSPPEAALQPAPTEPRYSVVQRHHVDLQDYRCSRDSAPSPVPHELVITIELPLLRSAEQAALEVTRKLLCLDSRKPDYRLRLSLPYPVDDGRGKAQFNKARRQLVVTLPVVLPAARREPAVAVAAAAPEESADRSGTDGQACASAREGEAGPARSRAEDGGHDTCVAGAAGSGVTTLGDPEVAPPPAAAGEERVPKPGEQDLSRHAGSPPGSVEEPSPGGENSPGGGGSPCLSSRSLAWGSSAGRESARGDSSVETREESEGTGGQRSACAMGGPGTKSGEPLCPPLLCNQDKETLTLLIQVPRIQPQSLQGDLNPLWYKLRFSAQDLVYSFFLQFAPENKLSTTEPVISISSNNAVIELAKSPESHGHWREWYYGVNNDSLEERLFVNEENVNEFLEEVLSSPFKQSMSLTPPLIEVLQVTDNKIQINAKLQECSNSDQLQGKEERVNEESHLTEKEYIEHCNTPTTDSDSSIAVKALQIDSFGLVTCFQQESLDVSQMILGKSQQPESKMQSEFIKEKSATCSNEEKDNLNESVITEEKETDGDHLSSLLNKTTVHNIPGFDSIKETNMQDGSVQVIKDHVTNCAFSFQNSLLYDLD
inactive: erlotinib 0.046 | [1] 0.021 | [2] 0.108 | [3] -0.003 | [4] 0.01 | [5] 0.016 | [6] -0.018 | [7] -0.025 | [8] 0.021 | [9] -0.025

CYP51A1 (UniProt Q16850)
Sequence of UniProt Q16850 (Q16850 whole entry, looked up): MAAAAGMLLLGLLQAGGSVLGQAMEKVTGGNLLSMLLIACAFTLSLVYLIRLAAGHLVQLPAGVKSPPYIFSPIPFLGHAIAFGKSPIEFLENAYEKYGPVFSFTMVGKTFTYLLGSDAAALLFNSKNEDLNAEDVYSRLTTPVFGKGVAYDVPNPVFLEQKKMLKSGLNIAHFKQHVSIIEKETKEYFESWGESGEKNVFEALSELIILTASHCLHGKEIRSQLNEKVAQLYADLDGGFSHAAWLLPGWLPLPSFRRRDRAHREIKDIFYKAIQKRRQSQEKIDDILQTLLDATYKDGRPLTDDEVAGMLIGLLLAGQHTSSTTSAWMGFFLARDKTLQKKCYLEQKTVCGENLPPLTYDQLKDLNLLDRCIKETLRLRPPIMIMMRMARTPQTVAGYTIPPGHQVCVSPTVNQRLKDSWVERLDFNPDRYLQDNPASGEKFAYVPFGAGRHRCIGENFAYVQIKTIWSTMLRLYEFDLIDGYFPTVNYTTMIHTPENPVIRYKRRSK
inactive: erlotinib -0.09 | [1] 0.019 | [2] -0.248 | [3] -0.002 | [4] 0.007 | [5] 0.018 | [6] -0.096 | [7] 0.089 | [8] 0.014 | [9] 0.137

ECH1 (UniProt Q13011)
Sequence of UniProt Q13011 (Q13011 whole entry, looked up): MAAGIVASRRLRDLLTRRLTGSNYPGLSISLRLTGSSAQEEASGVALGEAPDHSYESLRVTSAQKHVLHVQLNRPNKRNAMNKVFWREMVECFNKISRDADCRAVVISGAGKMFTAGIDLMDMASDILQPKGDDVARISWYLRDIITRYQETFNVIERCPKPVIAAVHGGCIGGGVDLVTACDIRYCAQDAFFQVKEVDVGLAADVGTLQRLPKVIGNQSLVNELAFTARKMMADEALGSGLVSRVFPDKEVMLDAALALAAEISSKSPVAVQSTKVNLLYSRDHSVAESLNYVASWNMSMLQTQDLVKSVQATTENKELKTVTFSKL
inactive: erlotinib -0.027 | [1] 0.053 | [2] 0.243 | [3] 0 | [4] 0.126 | [5] -0.018 | [8] -0.028 | [9] -0.064
active: [6] 0.541 | [7] 0.361

CTSV (UniProt O60911)
inactive: erlotinib 0.043 | [1] -0.105 | [2] 0.023 | [3] -0.054 | [4] 0.035 | [5] -0.004 | [6] 0.024 | [7] 0.023 | [8] 0.04 | [9] 0.022

DYNC1LI2 (UniProt O43237)
Sequence of UniProt O43237 (O43237 whole entry, looked up): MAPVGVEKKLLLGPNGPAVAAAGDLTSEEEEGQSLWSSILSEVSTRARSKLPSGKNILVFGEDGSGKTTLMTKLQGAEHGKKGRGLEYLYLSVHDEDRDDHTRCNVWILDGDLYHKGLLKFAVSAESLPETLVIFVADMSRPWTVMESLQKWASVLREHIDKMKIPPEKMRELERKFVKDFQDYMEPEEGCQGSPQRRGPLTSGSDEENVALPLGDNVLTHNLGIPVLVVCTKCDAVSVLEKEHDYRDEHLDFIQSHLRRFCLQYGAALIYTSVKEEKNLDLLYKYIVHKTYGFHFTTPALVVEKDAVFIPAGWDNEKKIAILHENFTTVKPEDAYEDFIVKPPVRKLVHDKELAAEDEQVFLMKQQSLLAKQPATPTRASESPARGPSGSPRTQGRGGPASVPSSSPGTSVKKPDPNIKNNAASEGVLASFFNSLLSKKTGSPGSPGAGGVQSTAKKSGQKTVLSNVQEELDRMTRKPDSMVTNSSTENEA
inactive: erlotinib 0.035 | [1] -0.147 | [2] -0.257 | [3] -0.012 | [4] -0.04 | [5] -0.073 | [6] -0.061 | [7] 0.049 | [8] 0.035 | [9] -0.052

DDX39A (UniProt O00148)
inactive: erlotinib 0.038 | [1] 0.027 | [2] 0.031 | [3] -0.03 | [4] -0.026 | [5] -0.068 | [6] -0.026 | [7] -0.059 | [8] -0.007 | [9] -0.019

DYNC1I2 isoform 5 (UniProt Q13409)
Sequence of UniProt Q13409 (Q13409 whole entry, looked up): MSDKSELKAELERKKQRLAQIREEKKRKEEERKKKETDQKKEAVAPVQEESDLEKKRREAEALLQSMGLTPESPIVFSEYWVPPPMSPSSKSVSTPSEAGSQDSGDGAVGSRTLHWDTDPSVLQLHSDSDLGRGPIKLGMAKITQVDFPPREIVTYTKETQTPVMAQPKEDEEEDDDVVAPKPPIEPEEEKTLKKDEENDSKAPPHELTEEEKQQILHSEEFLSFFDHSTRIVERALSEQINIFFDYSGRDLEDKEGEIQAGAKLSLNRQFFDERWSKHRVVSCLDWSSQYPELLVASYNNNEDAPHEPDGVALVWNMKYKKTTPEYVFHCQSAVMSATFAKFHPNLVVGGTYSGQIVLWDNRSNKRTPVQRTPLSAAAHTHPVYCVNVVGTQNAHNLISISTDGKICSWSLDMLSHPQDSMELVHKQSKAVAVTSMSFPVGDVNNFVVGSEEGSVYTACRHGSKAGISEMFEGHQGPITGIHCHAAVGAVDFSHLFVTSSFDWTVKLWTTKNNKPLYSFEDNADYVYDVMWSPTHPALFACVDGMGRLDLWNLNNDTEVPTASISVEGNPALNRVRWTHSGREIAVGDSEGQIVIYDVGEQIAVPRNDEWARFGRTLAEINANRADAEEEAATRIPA
inactive: erlotinib -0.009 | [1] -0.016 | [2] -0.033 | [3] 0.003 | [4] 0.025 | [5] -0.006 | [6] 0.057 | [7] 0.016 | [8] 0.007 | [9] 0.018

EDC3 (UniProt Q96F86)
Sequence of UniProt Q96F86 (Q96F86 whole entry, looked up): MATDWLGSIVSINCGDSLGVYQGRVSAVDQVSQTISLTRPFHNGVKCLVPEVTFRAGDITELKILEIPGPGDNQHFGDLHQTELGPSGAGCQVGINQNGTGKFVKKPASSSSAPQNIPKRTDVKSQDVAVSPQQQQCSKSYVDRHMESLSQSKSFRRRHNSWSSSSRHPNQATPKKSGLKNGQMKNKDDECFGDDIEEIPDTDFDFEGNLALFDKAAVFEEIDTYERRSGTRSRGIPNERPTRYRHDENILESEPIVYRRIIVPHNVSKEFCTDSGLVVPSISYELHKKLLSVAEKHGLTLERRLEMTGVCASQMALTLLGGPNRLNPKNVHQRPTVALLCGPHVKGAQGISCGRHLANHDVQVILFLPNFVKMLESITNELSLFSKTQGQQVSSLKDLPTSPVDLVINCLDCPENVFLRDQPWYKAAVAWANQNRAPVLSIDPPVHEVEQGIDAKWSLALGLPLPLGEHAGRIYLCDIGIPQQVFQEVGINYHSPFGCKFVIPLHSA
inactive: erlotinib -0.023 | [1] 0.156 | [2] 0.009 | [3] 0.043 | [4] -0.007 | [5] -0.227 | [6] -0.024 | [7] -0.057 | [8] -0.195
active: [9] -0.376

E2F4 (UniProt Q16254)
inactive: erlotinib 0.021 | [1] -0.003 | [2] 0.019 | [3] -0.003 | [4] 0.029 | [5] 0.043 | [6] -0.064 | [7] -0.02 | [8] -0.071 | [9] -0.022
